Nrf2 activator – activates Nrf2 signaling; AREc32 ARE-luciferase reporter (MCF7-derived line), luminescence, 24 h; Potency, µM (titrated, usually from 46.1 µM), without a hit: at the top dose activation, most hits filed as activators; 410,000 compounds, 0.31% hits; further: potency means the concentration at half of the fitted maximal effect; % of control where 0% means no effect; nearly all actives have a fitted effect of over 65% in size
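Steps: seed AREc32_Fluc cells (1000/well, 5% FBS OPTI-MEM); incubate overnight at 37 deg C; add 23 nL compound; incubate 24 hr; add Steady-Glo; hold 30 min RT; read luminescence.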
IL2 activator – IL-2 activation. 360,000 compounds, 0.065% hits. IL-2 activation reporter assay, cell-based qHTS; stimulated with anti-CD3/CD4/CD28 beads; in transgenic mouse T cells. AID 652025. activation, % (series mostly up to about 46 µM); in the data active means activation above about 50%; inconclusive means mostly about 30% to 49%; further: 0% is about no effect
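Unstimulated transgenic mouse T cells; 60-min compound exposure; bead-based TCR/CD4/CD28 stimulation; 18 h culture, 37 degrees C; dual fluorescence (EGFP, DsRed) plate cytometry.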
Integrin act MD – integrin-mediated muscular dystrophy alleviation activation | alpha7betagal myoblasts, beta-gal FDG fluorescence, 48 h | Potency, µM (highest dose often 38.3 µM), without a hit: at the highest dose activation, usual class: activators | 350,000 compounds, 0.064% hits;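 further: potency means the concentration at half of the fitted maximal effect; 100% = response of the positive control SU9516; nearly all actives have a fitted effect of over 60% in size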
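alpha7betagal+/- myoblasts (passage 13, 250/well) treated 48 h at 37C with compounds at 1:260 dilution of DMSO stock. Lysed, then beta-galactosidase activity read as FDG fluorescence (ex 480/em 540) after 30 min, with pre-read for autofluorescence.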
ALOX12 inh – blocks human arachidonate 12S-lipoxygenase; Potency, µM (series often up to 108 µM), for inactives: at the highest dose activity change, negative = inhibition, most hits filed as inhibitors; 580,000 compounds, 1.1% hits; purified 12hLO, xylenol orange hydroperoxide absorbance; further: potency means the concentration at half of the fitted maximal effect; on the % scale 0 is the no-effect control and ±100 the full control effect
Target sequence (P18054 whole entry, looked up): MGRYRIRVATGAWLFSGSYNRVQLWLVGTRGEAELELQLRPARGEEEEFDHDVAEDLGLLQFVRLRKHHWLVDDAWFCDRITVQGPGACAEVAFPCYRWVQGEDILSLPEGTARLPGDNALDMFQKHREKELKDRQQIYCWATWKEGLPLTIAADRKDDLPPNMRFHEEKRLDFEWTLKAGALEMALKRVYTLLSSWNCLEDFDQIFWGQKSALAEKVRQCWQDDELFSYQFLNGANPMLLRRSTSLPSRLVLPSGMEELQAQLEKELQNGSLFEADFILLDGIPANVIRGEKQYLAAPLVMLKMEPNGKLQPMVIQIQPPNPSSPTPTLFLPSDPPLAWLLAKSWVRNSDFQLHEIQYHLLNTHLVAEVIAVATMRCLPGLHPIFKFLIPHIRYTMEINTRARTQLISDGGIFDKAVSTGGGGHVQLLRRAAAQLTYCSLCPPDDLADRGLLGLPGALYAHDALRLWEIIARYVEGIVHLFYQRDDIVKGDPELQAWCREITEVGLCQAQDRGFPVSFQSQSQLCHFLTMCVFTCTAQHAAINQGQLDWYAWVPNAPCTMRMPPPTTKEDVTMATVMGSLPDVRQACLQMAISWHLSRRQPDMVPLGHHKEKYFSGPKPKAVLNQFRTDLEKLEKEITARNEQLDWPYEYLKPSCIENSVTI
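Hydroperoxide product was detected by ferrous iron/xylenol orange as the 573 to 405 nm absorbance ratio. Arachidonic acid at 40 uM (final) was turned over for 30 min at room temperature by 150 nM human 12hLO, pH 7.0 Hepes buffer, after 15 min compound preincubation.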
uPA surface inh – cell surface uPA generation inhibition; cell surface uPA generation assay, qHTS; Potency, µM (top dose mostly 38.3 µM), inactives show top-dose activity change, negative = inhibition, usual class: inhibitors; 330,000 compounds, 0.31% hits; active means well fitted inhibition curve with a large enough effect; inconclusive means small, poorly fitted or top-dose-only effect; inactive means no such curve, though single readings can be large or run the other way; tested in mouse RAW 264.7 cells; further: potency means the concentration at half of the fitted maximal effect; on the % scale 0 is the no-effect control and ±100 the full control effect; nearly all actives have a fitted effect of over 55% in size
An asterisk follows results filed as active; ? = inconclusive; . = no result given; [ ] = another dose, or the depositor's remark. Sampled rows, rich in hits. Any-hit rate of the full collection: about 1.5%. Unless noted, the call rests on the fitted dose curve; in most records, active means well fitted curve in the direction sought with a large enough effect; inconclusive means small, poorly fitted or top-dose-only effect, or another doubt; inactive means no such curve, though single readings can be large; an effect the other way counts as inactive or inconclusive.

SMILES	Nrf2 activator	IL2 activator	Integrin act MD	ALOX12 inh	uPA surface inh
O=C(NCc1cccc(F)c1)c1nc2c(o1)CCN(CC1CCCC1)CC2	.	.	.	0.6%[176 µM]	.
CC(C)[C@H](NC(=O)C12CC3CC(CC(C3)C1)C2)C(=O)O	.	.	.	56.2µM*	.
C[C@]1(CO)[C@H]2Cc3sc(NC(=O)c4ccco4)nc3[C@@H](CC(=O)NCc3cccnc3)[C@]2(C)CC[C@H]1O	.	.	.	33.5%	.
CCOC(=O)c1cc2c(C)n(-c3ccc(OCC)cc3)c(C)c2ccc1=O	2.4%	-0.5	-44.5%	39.8µM*	-9.9%
O=C(Nc1ncccn1)c1ccc([N+](=O)[O-])o1	?	2.6	-23.7%	-6.4%	-13.2%
Cn1cnc2c1c(=O)n(CCCSCc1ccc(F)cc1Cl)c(=O)n2C	.	.	.	-22.4%	.
COc1ccc(S(=O)(=O)N(CC(=O)NCCN2CCOCC2)c2ccc(F)cc2)cc1	.	.	.	14.6%	.
CCOC(=O)c1ccc(N=c2sc(C(=O)OC)cc(=O)n2Cc2ccco2)cc1	-0.2%	-4.5	7.4%	30.5%	6.31µM*
Cc1cc(C(=S)N2CCOCC2)c(C)n1-c1ccc(Cl)cc1	0.2%	-0.7	-10.3%	20µM*	4.5%
CCc1c(C)sc(NC(=O)C(F)(F)C(F)(F)C(F)(F)C(F)(F)F)c1C#N	.	.	.	10µM*	.
Cc1cccc(COc2ccc3c(C)cc(=O)oc3c2)c1	.	.	.	11.2%	.
CCOc1ccc(Nc2nc(C)c(NC(=O)c3ccc(C)cc3)c(Nc3ccc(OCC)cc3)n2)cc1	4.0%	.	.	22.4µM*	.
NC(=O)[C@H](CC1CCCCC1)NC(=O)[C@H]1CNCCN1C(=O)NC1CCCCC1	.	.	.	13.0%[176 µM]	.
O=C(Nc1cccc2nsnc12)c1ccc(F)cc1	11.2µM*	0.0	-10.3%	20.4%	-9.4%
CCCC(=O)N1CCN(c2ccc(NC(=S)NC(=O)c3cccc(C)c3)cc2)CC1	-0.1%	-0.7	-24.7%	15.8µM*	-5.9%
Cc1ccc2[nH]c(C)c(/C=C/c3cc[n+](C)cc3)c2c1	6.9%	158.7*	-75.9%	?	-8.3%
C=CCc1ccc(-c2ccc(OCCCCCCCCCC)c(F)c2)nc1	.	.	.	23.1%	.
COC(=O)c1cn(CC(=O)N2CCCCCC2)c2ccccc12	0.0%	-1.5	-17.2%	-29.1%	-6.0%
O=C(CN1CCCC1)Nc1nnc(-c2cccs2)s1	11.2µM*	0.5	11.9%	-1.6%	-3.1%
N#Cc1ccc(OCC(O)CS(=O)(=O)c2ccccc2)cc1 (configuration not stated)	0.2%	-5.2	10µM*	3.4%	.
CCn1nc(C(=O)Nc2nc(-c3ccccc3)cs2)c2ccccc2c1=O	.	.	.	0.6%	.
CC(=O)c1c[nH]c(C(=O)NC(c2cccc(F)c2)c2nccn2C)c1 (configuration not stated)	.	.	.	22.4µM*	.
N=c1n(CC(=O)c2ccc([N+](=O)[O-])cc2)c2ccccc2n1Cc1ccccc1	-0.7%	8.5	-53.2%	?	9.2%
COc1cc(-c2csc(-c3c(C)c(C)nn(C)c3=O)n2)ccc1OC(F)F	.	.	.	-26.0%	.
CCCCOC(=O)CCCCCCCCC(=O)OCCCC	.	.	.	4.7%[22.9 µM]	.
SMILES	Nrf2 activator	IL2 activator	Integrin act MD	ALOX12 inh	uPA surface inh
COc1ccnc(-c2nnc3ccc(N(C)Cc4ccccc4)nn23)c1	.	.	.	-1.2%[176 µM]	.
COc1ccc(C(=O)OCC(=O)NC2CCC(C)CC2)cc1OC (configuration not stated)	.	.	.	22.4%	.
O=C(/C=C\NCC(=O)c1ccccc1)c1ccc(F)cc1	3.0%	0.4	-11.1%	-20.0%	.
CC(C)CCNc1nc(-c2ccc3[nH]c(=O)[nH]c3c2)cs1	.	.	.	44.7µM*	.
Cc1nc(SCCc2nc3ccccc3[nH]2)c2oc3ccccc3c2n1	0.7%	0.9	.	14.1µM*	12.5%
CCOC(=O)C1C(=O)C=C(c2ccco2)CC1c1ccccc1 (configuration not stated)	.	.	.	11.2µM*	.
FC(F)(F)c1ccccc1Cc1c(-c2cccc(Cl)c2)nc2ccc(Br)cn12	11.3%	0.3	.	?	.
COc1ccc(CNc2nc3ccccc3nc2NS(=O)(=O)c2cccc(C)c2)cc1	.	.	.	-7.7%	.
Cc1ccc(C(=O)COc2nc(C)cc(C)c2C#N)cc1	0.2%	-3.4	2.5%	-5.8%	.
Cc1occc1C(=O)Nc1nnc(-c2cccs2)s1	11.2µM*	1.5	9.0%	-1.9%	0.7%
Nc1nn(-c2ccccc2)c(N)c1N=Nc1ccc2c(c1)OCO2	-1.1%	-2.2	?	?	-3.2%
Oc1ccc(/C=N/N(Cc2ccccc2)c2ccccc2)c(O)c1O	4.0%	-3.9	-1.3%	39.8µM*	-2.6%
CC(C)=CCN1CC2(CCN(C(=O)c3cc(=O)[nH]c(=O)[nH]3)CC2)CC1=O	.	.	.	-13.7%	.
COc1ccc(CN2CCNC(=O)C2CC(=O)NCCc2nc(C)c(C)s2)c(OC)c1 (configuration not stated)	-0.5%	-3.4	-6.8%	-6.7%	0.2%
Clc1ccc(/C=N/Nc2ccccn2)cc1	?	-3.6	0.8%	-0.3%	-0.3%
c1ccc2sc(Sc3ncnc4sccc34)nc2c1	8.91µM*	-2.1	-60.1%	-7.7%	-16.7%
O=C(N[C@@H]1CN(Cc2cc(F)cc(F)c2)C[C@H]1CO)c1ccccc1	.	.	.	9.2%	.
CC1CCN(C2=NC(=O)/C(=C/c3ccccc3F)S2)CC1	25.5%	-4.3	-19.1%	-9.4%	-5.3%
CS(=O)(=O)N(Cc1ccc(C(=O)NC2CCCC2)cc1)c1ccccc1	-0.8%	0.2	10µM*	-15.2%	1.8%
O=C(OCC(=O)N1CCCC1=O)c1cc(-c2ccco2)nc2ccccc12	.	.	.	5.62µM*	.
O=C(NCc1ccccc1)C1CCN(C(=O)N2CC3CC(C2)[C@H]2CCCC(=O)N2C3)CC1 (some centres not stated)	.	.	.	46.7%	.
CC(=O)c1ccc(NC(=O)N[C@H]2CO[C@H]3[C@@H]2OC[C@H]3OCC(N)=O)cc1	.	.	.	36.4%[176 µM]	.
CCCn1c(=O)[nH]c(=O)c2c1nc(-c1ccc(C#N)cc1)n2CCN1CCOCC1	.	.	.	28.2µM*	.
Brc1ccc(/C=N/Nc2ccccn2)cc1	12.6µM*	-1.4	?	-7.2%	1.5%
Cc1cc(C)c(/C=N/Nc2cc(C(F)(F)F)ccc2Cl)c(C)c1	.	.	.	12.6µM*	.
SMILES	Nrf2 activator	IL2 activator	Integrin act MD	ALOX12 inh	uPA surface inh
O=C1C(=Cc2cccc(F)c2)Cc2ccccc21	10µM*	0.7	.	-7.0%	.
CCCCn1c(N)c(N(CC(C)C)C(=O)c2cc(-c3ccc(OC)c(OC)c3)nc3ccccc23)c(=O)[nH]c1=O	5.5%	-0.9	6.7%	?	-0.9%
CC(C)CC(=O)NC1(C(F)(F)F)C(=O)Nc2c1c(=O)[nH]c(=O)n2-c1ccccc1 (configuration not stated)	0.7%	.	.	31.6µM*	.
O=C(c1ccccc1-c1ccccc1F)N(Cc1cccnc1)C1CC1	.	.	.	44.4%	.
COc1ccc(/C=C2/C(=O)N(c3nc4ccccc4s3)N=C2CSc2ccc(Cl)cc2)cc1	0.1%	1.0	12.1%	5.01µM*	0.1%
Cc1ccnc(SCC(=O)c2ccc(Br)cc2)c1C#N	2.24µM*	-0.6	-2.8%	-5.0%	1.1%
